PubChem BioAssay
Results with a measured potency or affinity are listed apart. Inconclusive results are not listed. Calls of active or inactive are those of the source. Unless noted, the rule behind the calls is not given here.

Experiments:
[1] = inhibitors of PAX8-driven TPO luciferase reporter, dose response, RMG-I cells, cherry-pick (AID 687027;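 active = every replicate test run called active, with the signal dropping as expected and potency within twice the top valid dose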)
[2] = cytotoxicity in PAX8-dependent RMG-1 cells, dose response, cell-based, cherry-pick (AID 687029;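 active = signal drop whose fitted half-maximal concentration is at most twice the top valid dose, in every test run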;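 note: cells exposed to compound for 96 hours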)
[3] = cytotoxicity in IOSE-T80 ovarian epithelial cells, dose response, selectivity assay for PAX8 inhibitor project, cell-based, cherry-pick (AID 687032;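 active = fitted half-maximal concentration for viability loss no higher than twice the top valid dose, in every repeat run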;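 note: cells exposed to compound for 96 h before reading; 0% = neutral control wells and -100% = 2 µM mitoxantrone kill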)
[4] = inhibitors of CMV-promoter luciferase reporter, dose response, counter-screen for Pax8 inhibitor project, cell-based, HEK293, luminescence, dry powder (AID 743020;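 active = signal-lowering compounds whose fitted half-maximal concentration is at or below twice the top tested dose in every run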;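 note: HEK293 cells stably expressing the CMV luciferase reporter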)
[5] = non-specific cell cytotoxicity, dose response, cytotoxicity control for PAX8 inhibitor project, plate reader, dry powder samples (AID 743021)
[6] = IGROV1 ovarian cancer cell cytotoxicity, dose response, PAX8 inhibitor project, plate reader, dry powder samples (AID 743043);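 note: more negative means fewer viable cells or more cytotoxicity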
[7] = NIH:OVCAR-3 ovarian cancer cell cytotoxicity, dose response, PAX8 inhibitor project, plate reader, dry powder samples (AID 743044); settings: max activity: at 35 µM, stronger effect = lower value unless noted
[8] = IOSE-T80 ovarian epithelial cell cytotoxicity, dose response, cytotoxicity control for PAX8 inhibitor project, plate reader, dry powder samples (AID 743045);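 note: 0% = neutral control median and -100% = positive control median; more negative values mean more cell killing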
[9] = A2780 ovarian cancer cell cytotoxicity, dose response, cytotoxicity control, plate reader, dry powder samples (AID 743046);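 note: 0% = neutral control wells and -100% = cytotoxic reference compound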
[10] = cytotoxicity in OVCAR8 ovarian cancer cells, dose response, PAX8 project, cell-based, plate reader, dry powder samples (AID 743197)

CN(C)C(=O)c1cccc(-c2ccccc2[C@@H]2[C@@H](C#N)N(C(=O)C3CC3)[C@H]2CO)c1
inactive: outcome [1] | outcome [2] | outcome [3] | outcome [4] | outcome [5] | outcome [6] | max activity [7] 12.7% [at 0.26 µM, stronger effect = lower value] | outcome [8] | outcome [9] | outcome [10]

O=C(C[C@@H]1C=C[C@H](NC(=O)Nc2ccc(C(F)(F)F)cc2)[C@H](CO)O1)NCCN1CCCC1
inactive: outcome [1] | outcome [2] | outcome [3] | outcome [4] | outcome [5] | outcome [6] | max activity [7] 7.59% [at 2.1 µM, stronger effect = lower value] | outcome [8] | outcome [9] | outcome [10]

O=C(CSc1nc2ccccc2s1)NCCOc1ccccc1
inactive: outcome [1] | outcome [2] | outcome [3] | outcome [5]

O=C(Cn1cc(C(F)(F)F)ccc1=O)Nc1ccc2c(c1)OCO2
inactive: outcome [1] | outcome [2] | outcome [4] | outcome [5]

Cc1nn(CCO)c2nc(-c3cccs3)cc(C(F)(F)F)c12
inactive: outcome [1] | outcome [2] | outcome [3] | outcome [5]

CCCCC(=O)N1CCN(c2ccc(OC)cc2[N+](=O)[O-])CC1
inactive: outcome [1] | outcome [2] | outcome [3] | outcome [5]

CN1CCN(C(=S)Nc2ccc(Cl)c(Cl)c2)CC1
inactive: outcome [1] | outcome [2] | outcome [4] | outcome [5]

COC1OC(COCc2ccccc2)C2OC(C)(C)OC2C1O (centres undefined)
inactive: outcome [1] | outcome [2] | outcome [4] | outcome [5]

Cc1cnc(NC(=O)CSc2nnc(C)n2N)s1
inactive: outcome [1] | outcome [2] | outcome [4] | outcome [5]

Cc1cccc(C(=O)Oc2ccc(/C=N/NC(=O)c3ccccc3O)cc2)c1
inactive: outcome [1] | outcome [2] | outcome [3] | outcome [5]

O=C(/C=C/c1c(Cl)nc2ccccn12)Nc1ccc(F)cc1
inactive: outcome [1] | outcome [2] | outcome [3] | outcome [5]

COc1ccc(C2CC(c3ccc(Br)cc3)=NN2C(=S)Nc2ccccc2)cc1 (centres undefined)
inactive: outcome [1] | outcome [2] | outcome [3] | outcome [5]

CC(=O)Nc1ccc(C(=O)CSc2cc(C)c3cccc(C)c3n2)cc1
inactive: outcome [1] | outcome [2] | outcome [3] | outcome [5]

COc1ccc2oc(C)c(C(=O)c3ccc([N+](=O)[O-])cc3)c2c1
inactive: outcome [1] | outcome [2] | outcome [3] | outcome [5]

O=C1c2cccc3c(O)ccc(c23)C(=O)N1c1ccc(Cl)cc1
inactive: outcome [1] | outcome [2] | outcome [3] | outcome [5]

Cc1cccc(OCc2nc(-c3cccnc3)no2)c1
inactive: outcome [1] | outcome [2] | outcome [3] | outcome [5]

CCCCCCCCNC(=O)c1cnccn1
inactive: outcome [1] | outcome [2] | outcome [4] | outcome [5]

O=[N+]([O-])c1ccc2nc(SCc3cn4ccccc4n3)[nH]c2c1
inactive: outcome [1] | outcome [2] | outcome [3] | outcome [5]

O=C(/C=C/c1ccc(Cl)cc1Cl)N1CCN(c2ccccc2[N+](=O)[O-])CC1
inactive: outcome [1] | outcome [2] | outcome [4] | outcome [5]

COc1ccc(-n2nc([N+](=O)[O-])c(=NCc3cccnc3)n2O)cc1
inactive: outcome [1] | outcome [2] | outcome [4] | outcome [5]

CN(C(=O)COC(=O)C1CCN(S(=O)(=O)c2c(Cl)cccc2Cl)CC1)C1CCS(=O)(=O)C1 (centres undefined)
inactive: outcome [1] | outcome [2] | outcome [4] | outcome [5]

O=C(Cc1cccs1)N/N=C/C=C/c1ccccc1
inactive: outcome [1] | outcome [2] | outcome [4] | outcome [5]

Cc1ccc(/C=N/NC(=O)c2ccccn2)o1
inactive: activity change, negative = inhibition [1] 80.8% [at 8 µM] | outcome [2] | outcome [3] | outcome [5]

O=C(/C=C/c1ccco1)Nc1nc(-c2ccccc2)cs1
inactive: activity change, negative = inhibition [1] 99.9% [at 8 µM] | outcome [2] | outcome [3] | outcome [5]

Fc1ccc(CSc2ccc(-c3ccco3)nn2)cc1
inactive: outcome [1] | outcome [2] | outcome [3] | outcome [5]

COc1ccc(O)c(C(c2c(C)[nH][nH]c2=O)c2c(C)[nH][nH]c2=O)c1
inactive: outcome [1] | outcome [2] | outcome [3] | outcome [5]

O=C(Nc1ccccc1)N1CCCCN2[C@@H](CO)[C@@H](c3ccc(C#Cc4ccccc4)cc3)[C@@H]2C1
inactive: outcome [1] | outcome [2] | outcome [4] | outcome [5]

O=C(NNC(=O)c1cccc2ccccc12)c1cccc(F)c1
inactive: outcome [1] | outcome [2] | outcome [4] | outcome [5]

Cc1cc(=O)oc2ccc(OC(=O)CN3C(=O)c4cccc([N+](=O)[O-])c4C3=O)cc12
inactive: outcome [1] | outcome [2] | outcome [3] | outcome [5]

CCNC(=O)C1(C)CCN(C(=O)c2ccccc2F)C1 (centres undefined)
inactive: outcome [1] | outcome [2] | outcome [4] | outcome [5]

COc1ccccc1NC1=Nc2cccc3cccc1c23
inactive: outcome [1] | outcome [2] | outcome [3] | outcome [5]

O=[N+]([O-])c1cccc(-c2nnc(-c3ccc4c(c3)OCO4)o2)c1
inactive: outcome [1] | outcome [2] | outcome [4] | outcome [5]

COc1ccc(-c2cn(CC[C@@H]3CC[C@H](NC(=O)Cc4ccccn4)[C@@H](CO)O3)nn2)cc1
inactive: outcome [1] | outcome [2] | outcome [3] | outcome [5] | outcome [6] | max activity [7] -8.11% [at 8 µM, stronger effect = lower value] | outcome [8] | outcome [9] | outcome [10]

CCN(C(=O)COC(=O)c1ccc(S(=O)(=O)N2CCCc3ccccc32)cc1)C1CCS(=O)(=O)C1 (centres undefined)
inactive: outcome [1] | outcome [2] | outcome [3] | outcome [5]

COc1ccc(OCCNC(=O)/C=C/c2ccc([N+](=O)[O-])cc2)cc1
inactive: outcome [1] | outcome [2] | outcome [4] | outcome [5]

O=C(Cc1nnc(NC(=O)c2ccccc2)s1)N/N=C/c1ccco1
inactive: outcome [1] | outcome [2] | outcome [4] | outcome [5]

O=C(CCN1C(=O)/C(=C/c2ccccc2Cl)SC1=S)Nc1ccccc1C(=O)O
inactive: outcome [1] | outcome [2] | outcome [4] | outcome [5]

CC1CCN(CCOc2ccc(OCc3ccccc3)cc2)CC1
inactive: outcome [1] | outcome [2] | outcome [3] | outcome [5]

O=C(CSc1cccc[n+]1[O-])Nc1cc(S(=O)(=O)N2CCOCC2)ccc1N1CCOCC1
inactive: outcome [1] | outcome [2] | outcome [3] | outcome [5]

CCOC(=O)C1(Cc2ccc(OC)cc2)CCN(C(=O)CN2CCCCC2=O)CC1
inactive: outcome [1] | outcome [2] | outcome [3] | outcome [5]

Cc1cc(OCCCn2cnc3ccccc3c2=O)ccc1[N+](=O)[O-]
inactive: outcome [1] | outcome [2] | outcome [4] | outcome [5]

CCN1CCN(c2nc(-c3cccs3)nc3ccccc23)CC1
inactive: outcome [1] | activity change, negative = inhibition [2] 16.7% [at 8 µM] | outcome [5]

COc1ccc(NC(=O)c2nn(C34CC5CC(CC(C5)C3)C4)cc2[N+](=O)[O-])cc1
inactive: outcome [1] | outcome [2] | outcome [4] | outcome [5]

COc1ccc(C(=O)N/N=C/c2ccc(OC(=O)c3cccs3)cc2)cc1
inactive: outcome [1] | outcome [2] | outcome [5]

CCCCCC(=O)N/N=C(\C)c1ccc(N2CCCCC2)cc1
inactive: outcome [1] | outcome [2] | outcome [5]

CO[C@@H]1CN(C)C(=O)c2cc(NC(=O)c3nc4ccccc4s3)ccc2OC[C@H](C)NC[C@H]1C
inactive: outcome [1] | outcome [2] | outcome [4] | outcome [5] | outcome [6] | max activity [7] -38.8% [at 30 µM, stronger effect = lower value] | outcome [8] | outcome [10]

O=C(NCc1ccc(F)cc1)C1(c2cccs2)CCOCC1
inactive: outcome [1] | outcome [2] | outcome [5]

Cc1ccc(NC(=O)c2c([N+](=O)[O-])c(C(C)(C)C)nn2C)c(C)c1
inactive: outcome [1] | outcome [2] | outcome [5]

Cc1ccc(-c2ccc([C@@H]3[C@H](CO)N4CCCCN(C(=O)Nc5cccc(F)c5)C[C@@H]34)cc2)cc1
inactive: outcome [1] | outcome [2] | outcome [4] | outcome [5] | outcome [8] | outcome [9]

O=C(NCC1CCCO1)C(=O)NCC(c1ccco1)N1CCN(c2ccccc2)CC1 (centres undefined)
inactive: outcome [1] | outcome [2] | outcome [4] | outcome [5]

Cc1ccc2nc(-c3ccc(NC(=S)NC4CC(C)(C)NC(C)(C)C4)cc3)sc2c1
inactive: outcome [1] | outcome [2] | outcome [5]

COc1ccc(C(C)NC(=O)c2ccc(Br)cc2)cc1OC (centres undefined)
inactive: outcome [1] | outcome [2] | outcome [4] | outcome [5]

O=C(Cc1ccccc1)c1ccccc1C(=O)N1CCCCC1
inactive: outcome [1] | outcome [2] | outcome [4] | outcome [5]

Cc1ccc(-c2nc(C)sc2CC(=O)OCC(=O)Nc2cccc([N+](=O)[O-])c2)cc1
inactive: outcome [1] | outcome [2] | outcome [5]

COc1ccc(C(=O)NC(=S)NNC(=O)COc2ccccc2)cc1
inactive: outcome [1] | outcome [2] | outcome [5]

CCCNC(=O)COC(=O)/C=C/c1ccco1
inactive: outcome [1] | outcome [2] | outcome [5]

O=C(Cc1ccc(F)cc1)OCC(=O)N1CCN(S(=O)(=O)c2ccc(Cl)cc2)CC1
inactive: outcome [1] | outcome [2] | outcome [4] | outcome [5]

Nn1cnnc1N/N=C\c1ccc(-c2ccccc2[N+](=O)[O-])o1
inactive: outcome [1] | outcome [2] | outcome [4] | outcome [5]

CC(C)(C)OC(=O)[C@H](Cc1ccccc1)NC(=O)c1nc[nH]c1C(=O)N[C@@H](Cc1ccccc1)C(=O)OC(C)(C)C
inactive: activity change, negative = inhibition [1] -24.7% [at 8 µM] | outcome [2] | outcome [5]

O=C(O)C1C=CC(C(=O)O)c2ccccc21 (centres undefined)
inactive: outcome [1] | outcome [2] | outcome [4] | outcome [5]

Nc1ccc2c(c1)CC(=O)c1ccccc1S2
inactive: outcome [1] | outcome [2] | outcome [4] | outcome [5]

CCCCC1Cc2[nH]c(=S)[nH]c(=O)c2C(c2ccc(F)cc2)O1 (centres undefined)
inactive: outcome [1] | outcome [2] | outcome [4] | outcome [5]

OCC1CCCN(C(=S)Nc2ccc(OC(F)F)cc2)C1 (centres undefined)
inactive: outcome [1] | outcome [2] | outcome [5]

C[C@@H]1CN([C@@H](C)CO)C(=O)CCCn2nncc2CO[C@H]1CN(C)S(=O)(=O)c1ccc(Cl)cc1
inactive: outcome [1] | outcome [2] | outcome [5]

Cc1cc([N+](=O)[O-])nn1CCCC(=O)Nc1sc2c(c1C(N)=O)CCC(C)C2 (centres undefined)
inactive: outcome [1] | outcome [2] | outcome [5]

Cc1cc(C)c2c(c1)/C(=N/NC(=O)c1cc(C)oc1C)CCC2
inactive: outcome [1] | outcome [2] | outcome [5]

Cn1ccnc1SCc1nc2c(cnn2-c2ccccc2)c(=O)[nH]1
inactive: outcome [1] | outcome [2] | outcome [5]

COc1ccc(C)cc1NC(=O)C1CCCN(S(=O)(=O)c2cccc3nonc23)C1 (centres undefined)
inactive: outcome [1] | outcome [2] | outcome [4] | outcome [5]

O=C(O)CC(NC(=O)C1c2ccccc2Oc2ccccc21)c1ccc(OC2CCCC2)cc1 (centres undefined)
inactive: outcome [1] | outcome [2] | outcome [4] | outcome [5]
